TDP1 cell noCPT: qHTS for Inhibitors of human tyrosyl-DNA phosphodiesterase 1 (TDP1): qHTS in cells in absence of CPT; actives 15% (n = 420,000); DT40 Tdp1-/- hTDP1 cells, no CPT, ATP luminescence, 48 h; Potency, µM (highest dose often 46.2 µM), for the others: top-dose activity change, negative = growth inhibition, hits mostly inhibitors; also: potency is read from the fitted curve at half-maximal effect; % is scaled to controls: 0 for no effect and ±100 for the full control effect; nearly all actives have a fitted effect of over 55% in size
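Seeded 400 DT40-hTDP1 cells/well (vehicle DMSO, no 20 nM CPT); pinned compounds; ≥48 hr at 37 °C; CellTiter-Glo luminescence as viability measure.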
IL1B secr inh: inflammasome signaling inhibition, IL-1 beta readout; THP-1 LPS/ATP IL-1B secretion, AlphaLISA, 16 h; stronger effect = lower value; activity change, % at 57.5 µM; actives 4.7% (n = 360,000); AID 743279; in the data active = activity change below about -50%; inconclusive = mostly about -30% to -49%; also: % is scaled to controls: 0 for no effect and ±100 for the full control effect
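THP-1 cells pretreated 1 hr with compounds (up to 57.5 uM final), then stimulated with LPS (250 ng/mL final) plus ATP (1.25 mM final); secreted IL-1B measured by AlphaLISA after 16 hr, decreased signal indicating inhibition.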
DT40 TDP1 CPT: DT40-hTDP1 cell growth loss with CPT; chicken DT40 Tdp1-/-;hTDP1 cells + 20 nM CPT, ATP luminescence, 48 h; Potency, µM (titrated, usually from 46.2 µM), for inactives: at the highest dose activity change, negative = growth inhibition, most hits filed as inhibitors; actives 12% (n = 420,000); also: potency is read from the fitted curve at half-maximal effect; % is scaled to controls: 0 for no effect and ±100 for the full control effect; nearly all actives have a fitted effect of over 55% in size
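Chicken DT40 Tdp1-/- cells complemented with human TDP1, 400 cells/well, exposed to compounds plus 20 nM camptothecin for at least 48 h at 37 C; viability read as ATP content by CellTiter-Glo luminescence.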
DRD3 antagonist: D3 dopamine receptor (human) antagonism; actives 2.5% (n = 360,000); max response, negative = inhibition, %; P35462; D3R cells, DiscoveRx beta-arrestin luminescence, antagonist mode; stronger effect = lower value; in the data active = max response below about -50%; inconclusive = no clear call, values can overlap the other calls; also: % is scaled to controls: 0 for no effect and ±100 for the full control effect
Target sequence (P35462 whole entry, looked up): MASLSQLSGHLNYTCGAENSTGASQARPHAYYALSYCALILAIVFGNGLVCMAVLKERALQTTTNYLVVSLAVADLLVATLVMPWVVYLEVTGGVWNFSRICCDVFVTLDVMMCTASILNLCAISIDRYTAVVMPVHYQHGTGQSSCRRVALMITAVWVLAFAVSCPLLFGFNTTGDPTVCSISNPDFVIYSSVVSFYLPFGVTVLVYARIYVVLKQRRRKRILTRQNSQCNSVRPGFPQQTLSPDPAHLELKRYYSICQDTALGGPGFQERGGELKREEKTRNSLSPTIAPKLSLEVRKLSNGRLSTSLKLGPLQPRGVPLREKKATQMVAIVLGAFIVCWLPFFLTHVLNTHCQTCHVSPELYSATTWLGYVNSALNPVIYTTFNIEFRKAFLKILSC
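Cells expressing the human receptor were seeded at 1500 cells/well, incubated overnight at 37 degrees C in 5% CO2, then exposed to library compounds with dopamine controls for 90 minutes at 37 degrees C before luminescent detection.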
D3 ag: activates the human D3 dopamine receptor. P35462. D3R DiscoveRx beta-arrestin cells, luminescence, 90 min. max activation, %. actives 0.58% (n = 410,000); in the data active = max activation above about 30%; also: 0% is about no effect
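Agonist mode: compounds and dopamine controls were applied to plated cells for 90 min at 37 degrees C after an overnight attachment at 1500 cells/well. Luminescent read-out followed 30 - 60 minutes at room temperature with DiscoveRx detection reagent.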
ClpP mod: qHTS Assay for Activators of ClpP; purified B. subtilis ClpP, FRET peptide cleavage, 20 min; actives 1.9% (n = 340,000); Potency, µM (doses to about 57.5 µM), for the others: at the top dose activity change, negative = active; active = well fitted falling curve with a large enough effect; inconclusive = small, poorly fitted or top-dose-only effect; inactive = no such curve, though single readings can be large or run the other way; also: potency is read from the fitted curve at half-maximal effect; the source files actives as falling curves though it sought activators and does not explain the sign; nearly all actives have a fitted effect of over 65% in size
Target sequence (P80244 whole entry, looked up): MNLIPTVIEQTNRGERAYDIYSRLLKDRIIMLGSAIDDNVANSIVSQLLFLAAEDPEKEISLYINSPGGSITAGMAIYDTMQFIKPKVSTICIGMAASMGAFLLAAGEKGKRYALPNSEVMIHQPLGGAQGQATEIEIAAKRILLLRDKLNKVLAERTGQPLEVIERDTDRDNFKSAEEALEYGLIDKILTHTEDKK
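Buffer: 100 mM Tris/HCl pH8, 100 mM KCl, 0.05% low protease BSA, 2.5% glycerol, 0.01% Tween-20. ClpP 10 microg/mL final; 20 min RT; delta FRET normalized to ADEP and DMSO controls.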
Numbers without * were called inactive; ? = inconclusive; nt = not tested or not shown; ! = not confirmed by another sample; [ ] = remark or other dose. Hits are enriched below; roughly 21% of the tested compounds scored in any of these assays. Unless noted, calls follow the shape of the dose curve; as a rule, active = well fitted inhibition curve with a large enough effect; inconclusive = small, poorly fitted or top-dose-only effect; inactive = flat fitted curve, though single readings scatter.

SMILES	TDP1 cell noCPT	IL1B secr inh	DT40 TDP1 CPT	DRD3 antagonist	D3 ag	ClpP mod
COc1ccc(CNS(=O)(=O)c2ccc3c(c2)C(C)(C)C(=O)N3C)cc1OC	0.4%	nt	4.4%	nt	4.3	0.0%
CN(C)S(=O)(=O)c1ccc2c(c1)N(CC(=O)N1CCN(c3cccc(Cl)c3)CC1)CCS2	nt	nt	nt	nt	-9.6	-36.4%
Cc1ccc(C)c(N(C(=O)c2snc(C(N)=O)c2N)C(C(=O)NCC2CCCO2)c2cccs2)c1 (centres undefined)	8.2µM*	28.3	7.31µM*	-9.0	0.3	nt
COc1ccc(Br)cc1CN(C)CC(=O)NCCc1ccc(S(N)(=O)=O)cc1	?	-7.5	-29.7%	-13.4	-11.6	0.3%
CCOC(=O)C1=C(C)NC(=O)NC1c1ccc(N(C)C)cc1 (centres undefined)	-5.3%	0.8	-2.1%	-5.6	-3.0	-3.5%
CCOc1cc(-c2c(C#N)c(N)nc3c2CCc2ccccc2-3)ccc1O	14.6µM*	-17.1	18.4µM*	7.6	0.6	-21.7%
O=C(N/N=C/c1ccccc1O)C(=O)Nc1ccccn1	14.6µM*	67.7	13µM*	11.5	0.9	0.4%
Cc1cc(C)nc(NC2=NCCN2C(=O)NC2CCCCC2)n1	16.4µM*	15.8	?	8.4	-5.2	1.8%
COc1ccccc1N(C)S(=O)(=O)c1ccc(C(=O)NCC2CCCCC2)cc1	18.4µM*	0.0	?	?	-20.9	0.4%
O=c1c2ccccc2nc2c3ccccc3c(NCc3ccco3)nn12	20.6µM*	18.0	?	15.7	6.7	?
CCN(CC)S(=O)(=O)c1ccc(-c2nnc(SCC(=O)N3c4ccccc4CC3C)n2CC)cc1 (centres undefined)	20.6µM*	3.2	14.6µM*	27.3	9.1	1.2%
C/C(=N\Nc1ccc(S(N)(=O)=O)cc1[N+](=O)[O-])c1cccnc1	-21.9%	2.3	9.8%	-8.6	-1.2	nt
CCN(CC(=O)NCc1ccc(F)cc1)C(=O)C(C)Oc1cccc(Cl)c1 (centres undefined)	-8.7%	-19.8	?	6.6	-10.7	0.9%
CN(C)CC(C)(O)c1ccc2c(c1)CN(Cc1cccn1-c1cccnc1)CCO2 (centres undefined)	-12.7%	nt	18.5%[9.04 µM]	nt	nt	nt
CC(=O)C12OC(C)(C)OC1CC1C3CCC4=CC(=O)C=CC4(C)C3(F)C(O)CC12C (centres undefined)	-25.8%	-56.9*	-7.5%	-5.7	-8.5	nt
CC(C)C(=O)N1CCC1(C)C(=O)NS(=O)(=O)c1cccs1 (centres undefined)	-0.3%	8.7	-20.8%	-63.3*	-8.6	-0.3%
COc1ccccc1C(=O)NNC(=S)NC(=O)c1ccco1	7.31µM*	15.1	11.6µM*	-20.6	-15.1	-0.8%
O=C(CCSc1ccc(Cl)cc1)c1ccco1	2.06µM*	-96.3*	2.06µM*	5.8	1.7	-0.8%
Cc1c(N=C2N=C(NC(=O)Nc3ccc(Cl)cc3)c3ccccc32)c(=O)n(-c2ccccc2)n1C	23.1µM*	-1.1	18.4µM*	0.9	0.5	nt
Cc1c(C(=O)N2CCCCC2)c(S(=O)(=O)N2c3ccccc3CC2C)c(C)n1C (centres undefined)	-25.5%	19.0	?	1.1	1.0	2.4%
COCCn1c(SCC(=O)c2ccc(Cl)cc2)nnc1C(C)C	20.6µM*	13.2	?	-69.5*	-1.5	1.1%
COc1ccc(C(=O)NCC(=O)OCc2cc(=O)n3nc(C4CCCCC4)sc3n2)cc1	-4.5%	nt	-24.8%	nt	2.1	-1.6%
C[C@@H]1CN(Cc2ccc3c(c2)CN(C(=O)CCc2nc4ccc(F)cc4[nH]2)CCO3)C[C@H](C)O1	-28.6%	nt	2.9%[9.04 µM]	nt	nt	nt
O=C(CSc1ccccc1C(=O)O)c1ccc([N+](=O)[O-])cc1	?	-2.3	?	-3.5	-6.1	1.3%
O=C(Cn1c(-c2ccccc2)noc1=O)N1CCC(Cc2ccccc2)CC1	?	-21.0	?	-0.2	7.1	nt
SMILES	TDP1 cell noCPT	IL1B secr inh	DT40 TDP1 CPT	DRD3 antagonist	D3 ag	ClpP mod
Cc1ccc(Nc2sc(C(=O)c3ccccc3)c(N)c2C(=O)NC(C)C)cc1	?	nt	?	nt	10.5	3.2%
COc1cccc(-c2cc(C(=O)NC3CC3)c3ccccc3n2)c1	?	6.9	?	19.9	6.2	-4.0%
CCOC(=O)[C@H]1[C@H]2COc3ccc(OC)cc3[C@@H]2N2C(=O)CN(Cc3ccco3)C(=O)[C@@]12C	-25.6%	-17.7	?	-11.0	-27.5	0.4%
CCOc1ccc(Nc2oc(/C=C/c3ccc(OC)c(OC)c3)nc2C#N)cc1	?	nt	?	nt	2.7	?
O=C(CCS(=O)(=O)c1nc(-c2ccc3c(c2)OCO3)cc(C(F)(F)F)n1)Nc1ccccc1C(F)(F)F	23.1µM*	nt	?	nt	-15.3	0.9%
O=C(c1cccn1-c1nnc(N2CCCC2)s1)N1CCN(c2ccc(Cl)cc2)CC1	23.1µM*	nt	20.6µM*	nt	-4.8	-0.3%
COc1ccc(C)cc1N(C(=O)c1snc(C(N)=O)c1N)C(C(=O)NC1CCCCC1)c1ccc(C)o1 (centres undefined)	18.4µM*	-54.7*	18.4µM*	-4.0	-11.4	nt
O=C(CSc1nnc2ccccn12)NNC(=O)c1ccc(F)cc1	-1.5%	-1.8	-8.0%	-6.0	7.1	0.7%
Cc1nn(Cc2c(F)c(F)c(F)c(F)c2F)c(C)c1NC(=O)c1ccc(COc2ccccc2Cl)cc1	1.46µM*	5.9	?	-15.7	1.6	3.4%
CC(=O)c1c(C(C)=O)c(C)n(-c2nc(-c3ccc(C)c(C)c3)c(C)s2)c1C	23.1µM*	-66.8*	18.4µM*	21.8	1.3	2.1%
CC(=O)c1ccc(N2CCN(c3ncnc4c3cnn4C)CC2)cc1	8.2µM*	nt	?	nt	-25.2	-12.4%
CCOc1ccc(S(=O)(=O)N2CCOCC2)cc1NC(=O)C1=COCCO1	4.5%	0.0	10.4%	14.8	0.5	-3.0%
CCOc1ccc(C(O)(c2ccccc2)C(CN2CCCC2)c2ccccc2)cc1 (centres undefined)	7.31µM*	-60.9*	?	-9.2	-8.6	nt
CN(C)c1ccc(NC(=O)CSc2nc3ccccc3c(=O)n2C2CCCCC2)cc1	18.4µM*	-50.9*	?	8.8	1.8	-0.3%
CCSC1(SCC)N=C(N)C2(C#N)C(c3ccc(OC)c(OC)c3OC)C12C#N (centres undefined)	8.2µM*	-115.2*	6.51µM*	-26.1	-9.2	0.7%

Compound activity from PubChem.
